The text below walks through data of the OligoGym collection.
Note: reference of the scale not given here.

One assay has as its target MTDH. Briefly: pooled miR-30 sensor sort-seq; sequence = guide strand. Conditions: shRNA.
Turning to TTAGAAGTGAAGCTCTTTCTTC, the sensor-assay potency score (higher = more potent) is -0.219.
On the same count and under the same terms, for TTGCTTACTAATCTGTAGGCAA the value was -0.352; for TAACTTGAACATTTAGATGAGA, -0.76.
TTCTCGGACAGTTTCTTCCGGT yielded a sensor-assay potency score (higher = more potent) of -0.0604.
On the same count and under the same terms, as for TTTATCATCATCTGAGACCTTT, the figure is -0.0741.
The same measure, in the same setting: as for TAGTTGAATCCAATGAACCAGA, the figure is -0.602; as for TTTTGCTTGGTATTTGACTTGG, -0.198.

Another assay deals with MTF2. The assay is described as above. Particulars: shRNA.
Sequence TATAGAACAAGGTAAATCCAAA displayed a sensor-assay potency score (higher = more potent) of -1.04.
The same measure, in the same setting: as for TTCCACAAGATACTGCACCTTT, the figure is 0.329; as for TTGACATATTGTACAGACCATT, -1.28.
For the sequence TTTGGCTTTATGTCCATCCTGT, the sensor-assay potency score (higher = more potent) is 0.854.
For TAAAACAAGCCATCTGACCATC, the sensor-assay potency score (higher = more potent) is -1.1.
The same measure, in the same setting: as for TTTATCTTTTTGATAGTGCCAA, the figure is -0.334.
The same measure, in the same setting: for TTTGCAGCACTGTAGCATCTTC the value was -0.454.
Still for that read-out and setting: as for TACTCTTCTTGACATATTGTAC, the figure is -0.653; as for ATGATTGAGTTGTAACTCCTGA, -0.17.
For TTTTTTTCTATGCCATTGCTTA, the sensor-assay potency score (higher = more potent) is -0.923.
The sequence TATTCTGGTCCAGAACTGCAGA yielded a sensor-assay potency score (higher = more potent) of -0.798.
For TTATCTTTTTGATAGTGCCAAG, the sensor-assay potency score (higher = more potent) was -1.55.

A further assay deals with MTFP1. Described as above. Conditions: shRNA.
In turn, TAGAGCTTGCGCAGGCTGGAGT gave a sensor-assay potency score (higher = more potent) of -0.938.
TGTTGGGTAGAGCTTGCGCAGG came in with a sensor-assay potency score (higher = more potent) of -1.71.
On to TTTGTCAATGGCATCCGCCAGC, for which the sensor-assay potency score (higher = more potent) was -0.615.
Same read-out and setting: as for TCCGCCAGCACGTAGGAGCTGG, the figure is -1.34; as for TCAGCCACACCACCGCCGCTGG, -1.36.
The same measure, in the same setting: as for TTGTCTCTAAGCTTCTGTCCAG, the figure is -0.49.
On the same count and under the same terms, for TAGGAGGTTGACATGAAGCAGG the value was -1.07; for TAGCTCAGCCACACCACCGCCG, -0.967.
On to TGTCTCTAAGCTTCTGTCCAGC, for which the sensor-assay potency score (higher = more potent) was -0.761.
Same read-out and setting: as for TCCACCGACCTCTCCAGCCTTC, the figure is -1.18; as for TATCGCACCCACGTGTCCCGGT, -0.561.
Sequence TTGGACACCAGGGAGCCAGGTG gave a sensor-assay potency score (higher = more potent) of -0.945.

For the next assay, the target named is MTG1. The description is as above. Particulars: shRNA.
Regarding ATTTTGGACATCACAGCTCTGG, the sensor-assay potency score (higher = more potent) was -0.514.
Take TTGGACATCACAGCTCTGGTGA: the sensor-assay potency score (higher = more potent) is -0.544.
TTTTGGACATCACAGCTCTGGT registered a sensor-assay potency score (higher = more potent) of -1.25.
Same read-out and setting: as for TTCTCCTTCTAAGTGTTGCATA, the figure is -0.79; as for TAAGTGTTGCATAATTTTCTGC, 0.0697; as for TTCTCTTTTCGGTGGTAGCGGT, -0.857.
On the same count and under the same terms, for TATAGCTTTAACTCCTTCTGAG the value was -0.0288.
On the same count and under the same terms, for ATCAGTTCAGTGACCATCGGGA the value was -0.492.
In the case of TCATCCTTTACACAGTTGGTAA, the sensor-assay potency score (higher = more potent) is -1.44.
